Rv3671c protease = Rv3671c (M. tuberculosis) protease inhibition. AID 2606. 0.048% of 320,000 active. inhibition, % at 5.96 µM; in the data active means inhibition above about 38%;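 further: extracellular domain of Rv3671c used as enzyme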
UGM FP inh = blocks M. tuberculosis UGM enzyme | 0.06% of 320,000 active | inhibition, % at 10 µM | purified UGM, fluorescence polarization probe displacement; in the data active means inhibition above about 10%, passing the limit was not always enough
Target sequence (P9WIQ1 whole entry, looked up): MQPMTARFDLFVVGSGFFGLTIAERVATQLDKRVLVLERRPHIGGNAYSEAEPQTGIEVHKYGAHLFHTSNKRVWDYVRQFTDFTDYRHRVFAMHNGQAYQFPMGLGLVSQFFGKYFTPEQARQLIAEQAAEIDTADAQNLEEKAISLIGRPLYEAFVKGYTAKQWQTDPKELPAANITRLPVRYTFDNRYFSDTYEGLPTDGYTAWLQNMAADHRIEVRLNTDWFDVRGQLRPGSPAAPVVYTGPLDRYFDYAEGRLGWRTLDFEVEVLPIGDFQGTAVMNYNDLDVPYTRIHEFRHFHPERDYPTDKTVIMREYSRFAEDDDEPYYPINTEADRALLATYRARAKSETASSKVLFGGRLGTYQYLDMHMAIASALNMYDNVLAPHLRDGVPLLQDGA
FBA Mtb inh = Mtb fructose-bisphosphate aldolase inhibition; P9WQA3; inhibition, % at 1 µM; purified M. tuberculosis FBA, fluorescence read-out; AID 588726; 2.3% of 360,000 active; in the data active means inhibition above about 27%
GDH-TPI counter = inhibits GDH-TPI coupling enzymes, artifact for Mtb FBA screen | GDH-TPI coupled enzyme counterscreen, NADH absorbance | inhibition, % at 4.8 µM | 1.2% of 360,000 active | AID 588335; in the data active means inhibition above about 30%
Mtb bLac sens = beta-lactam sensitization of Mtb H37Rv; M. tuberculosis H37Rv growth with meropenem, percent inhibition; inhibition, % at 25 µM; 0.27% of 330,000 active; AID 434955;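 further: growth measured after seven days incubation then overnight dye step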
RecA intein inh = blocks M. tuberculosis RecA intein splicing; P9WHJ3; cell-free RecA intein splicing, fluorescence; inhibition, % (test concentration not listed); 0.75% of 290,000 active; AID 2221; in the data active means inhibition above about 30%
GFP chromo cs = counter-screen GFP chromophore formation inhibition. shares compounds with RecA intein inh. cell-free GFP chromophore formation, fluorescence. EC50, µM. 83% of 2,100 active
Each line names hits and unclear results; the compound was inactive in the other large screens (follow-up assays come after a bar, where shown). Most compounds without a hit are left out; they make up all but 4% or so of the library. Unless noted, how the calls were made is not given here.

Cc1ccc(S(=O)(=O)/N=C2\C=C(Nc3cccc(C(=O)O)c3)C(=O)c3ccccc32)c(C)c1	RecA intein inh 82 | GFP chromo cs inactive
c1ccc2nc(-c3ccc(N4CCOCC4)cc3)ccc2c1	GDH-TPI counter 33
CCC(C)n1c(O)c(/C=N/Nc2ccccc2)c(=O)[nH]c1=S (stereo not drawn)	none
COCCn1c(=NC(=O)c2ccc3c(c2)OCO3)c(C#N)cc2c(=O)n3cccc(C)c3nc21	none (no result: Rv3671c protease, UGM FP inh, FBA Mtb inh, GDH-TPI counter, Mtb bLac sens)
CCOC(=O)c1c(CSC(=N)N)n(-c2ccccc2)c2cc(Br)c(OC(C)=O)cc12	RecA intein inh 48 | GFP chromo cs 20
NC(=S)N=Nc1c(O)[nH]c2c(Br)cc(Br)cc12	none
Cc1nn(Cc2ccccc2)c2c1C(c1cccc(Cl)c1)C(C#N)=C(N)O2 (stereo not drawn)	RecA intein inh 72.9 | GFP chromo cs 32.5
CCOC(=O)C1=C(c2ccccc2)OC(N)=C(C#N)C1c1cccs1 (stereo not drawn)	none
CCOC(=O)c1c(C)[nH]c2cc(Br)c(OC)cc12	none
CCCCCCCCCCOC(=O)Cn1c(COc2ccccc2C)[n+](C)c2ccccc21	RecA intein inh 57 | GFP chromo cs 7.6
CCN(CC)CCNC(=O)Cn1ncc2ccccc2c1=O	none
CCN(CC)C(=O)C1=C(C)N(Cc2ccc(F)cc2)C(=O)C(CC(=O)NC(c2ccccc2)c2ccccc2)C1 (stereo not drawn)	none (no result: Rv3671c protease, UGM FP inh, Mtb bLac sens, RecA intein inh)
CCCn1c(=NC(=O)c2c(-c3c(F)cccc3Cl)noc2C)c(C(=O)OCC)cc2c(=O)n3ccccc3nc21	none (no result: FBA Mtb inh, GDH-TPI counter)
CC12CC(NC(=O)N1c1cccc(C(=O)N3CCN(c4ccccc4F)CC3)c1)c1ccccc1O2 (stereo not drawn)	none
COc1cccc(-n2nnnc2S(C)(=O)=O)c1	RecA intein inh 90.8 | GFP chromo cs 7.27
CC(=O)N1C(=O)C2(C(C#N)=C(N)Oc3c2c(C)nn3-c2ccccc2)c2ccccc21 (stereo not drawn)	RecA intein inh 54.7 | GFP chromo cs 5.81
Cc1cc(C)nc(SCc2ccc(C(=O)NN=C3C4CC5CC(C4)CC3C5)cc2)n1	none
C[C@H](NC(=O)c1nc[nH]c1C(=O)NCC(=O)OCc1ccccc1)C(=O)OCc1ccccc1	none
COc1cc(OC)cc(C(=O)NCC2CCCO2)c1 (stereo not drawn)	none
CC(C)CC(=O)Nc1ccnn1C1CCN(C(=O)c2ccccc2F)CC1	none
CCCCn1c(=O)[nH]c(=O)c2c1nc(-c1ccc(OCCC)c(OCC)c1)n2CCOC	none
N#C/C(=C\c1ccc(O)c([N+](=O)[O-])c1)c1nc2ccccc2s1	RecA intein inh 50.6 (no result: Rv3671c protease, UGM FP inh, Mtb bLac sens) | GFP chromo cs 22.6
COc1cccc(C(c2c(C)[nH]n(-c3ccccc3)c2=O)c2c(C)[nH]n(-c3ccccc3)c2=O)c1O	RecA intein inh 66.5 | GFP chromo cs 1.48
CC(C)Nc1ccc(Nc2ccccc2)cc1	RecA intein inh 36 | GFP chromo cs inactive
CCOC(=O)/C=c1\s/c(=C(\C#N)C(N)=O)n(-c2ccccc2)c1=O	RecA intein inh 48.9 | GFP chromo cs 24.2
O=C1C(Cl)=C(N2CCCCC2)C(=O)N1c1ccccc1Cl	RecA intein inh 76.7 | GFP chromo cs 6.17
Cc1ccsc1/C=N/NC(=O)Cn1nc(C)c([N+](=O)[O-])c1C	none
CCOCCCNC(=O)C(NC(=O)CNC(C)=O)c1ccc(Cl)cc1 (stereo not drawn)	none
O=C(Cc1cc(=O)[nH][nH]1)N/N=C/C=C/c1ccccc1	RecA intein inh 85 | GFP chromo cs 18
CCCNC(=O)Nc1nc2ccccc2s1	none
CC(=O)NC(c1ccc(Cl)cc1)c1c(O)ccc2ccc(O)cc12 (stereo not drawn)	RecA intein inh 59.4 | GFP chromo cs 11.9
O=[N+]([O-])c1ccc(N2CCCC(C(F)(F)F)C2)c2ccncc12 (stereo not drawn)	RecA intein inh 32.9 | GFP chromo cs inactive
Cc1ccc(OC(=O)c2ccc([N+](=O)[O-])cc2Cl)cn1	RecA intein inh 32 | GFP chromo cs 33
Nc1[nH]nc2nc3ccccc3cc12	none

Compound activity deposited in PubChem by several laboratories.
